Bioassay records: PubChem, Broad Institute
C diff HTS: blocks growth of Clostridium difficile; 86,000 tested, 0.25% active; growth activity, negative = inhibition, % at 16 µg/mL (by protocol); Clostridium difficile clinical isolate growth, OD600, 24 h; stronger effect = lower value; AID 1259249;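 active = mean growth activity at or below -80% and every replicate also at or below -80%; inconclusive = mean at or below -80% but some replicate above -80%; inactive = mean growth activity above -80%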;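 note: 0% = DMSO wells and -100% = levofloxacin 16 µg/mL wells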
Pf Dd2 inh: inhibitors of Plasmodium falciparum Dd2 growth; P. falciparum Dd2 growth, SYBR Green, 72 h; stronger effect = lower value; activity change, % at 10 µM; 94,000 tested, 2.3% active; AID 1159554; in the data active = activity change below about -80%; inconclusive = no clear call, values can overlap the other calls
T cruzi growth-1: blocks T. cruzi growth in NIH3T3 culture; T. cruzi beta-gal in NIH3T3, GalScreen luminescence, 90 h; inhibition, % at 8.34 µM; 77,000 tested, 5.9% active;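 active = mean inhibition above about 93%, with at least 55% of replicates each passing it, limit read from the data, passing the limit was not always enough; inconclusive = only one of those two conditions holds; inactive = neither condition holds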
T cruzi growth-2: blocks T. cruzi growth in NIH3T3 host cells | shares compounds with T cruzi growth-1 | T. cruzi beta-gal in NIH3T3, GalScreen luminescence, 90 h | inhibition, % at 8.35 µM | 5,600 tested, 72% active | AID 651739;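 active = mean replicate inhibition above about 95% and at least 55% of replicates individually reaching it, limit read from the data; inconclusive = only one of the two criteria is met; inactive = neither criterion is met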
T cruzi growth-3: blocks T. cruzi growth in NIH3T3 host cells; 5,600 tested, 21% active; AID 651740; T. cruzi beta-gal in NIH3T3, GalScreen luminescence, 90 h; shares compounds with T cruzi growth-1; inhibition, % at 2.09 µM;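 active = mean inhibition above about 95%, with at least 55% of replicates also reaching it, limit read from the data; inconclusive = meets just one of the two conditions; inactive = meets neither condition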;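 note: plate controls were neutral control median for no effect and positive control median for full effect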
NIH3T3 tox: cytotoxicity in mouse NIH/3T3 fibroblasts. shares compounds with T cruzi growth-1. NIH/3T3 viability, CellTiter-Glo ATP luminescence, 90 h. cytotoxicity (signal decrease), % at 8.35 µM. 5,600 tested, 14% active;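 active = mean signal decrease across replicates above about 35% based on untreated-well scatter, with enough replicates individually passing, limit read from the data; inconclusive = no rule stated though some were filed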;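 note: 0% = median of neutral control wells and 100% = median of positive control wells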
NIH3T3 tox 2: NIH/3T3 (mouse) viability loss | shares compounds with T cruzi growth-1 | NIH/3T3 viability, CellTiter-Glo ATP luminescence, 90 h | inhibition, % at 24.9 µM | 5,600 tested, 56% active | AID 651744;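 active = mean loss of cell viability signal at or above a set limit, and enough replicates individually reaching it; inconclusive = meets only the mean limit or only the replicate share; inactive = meets neither condition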;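 note: 0% = median of neutral control wells and 100% = median of positive control wells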
An asterisk follows results filed as active; ? = inconclusive; · = not tested or not shown. Only some compounds are listed: those with a hit (about 6.7% of all), similar ones and a draw of the others.

SMILES	C diff HTS	Pf Dd2 inh	T cruzi growth-1	T cruzi growth-2	T cruzi growth-3	NIH3T3 tox	NIH3T3 tox 2
COc1cccc(S(=O)(=O)N[C@H]2CC[C@H](CCn3cc(-c4ccc(F)cc4)nn3)O[C@H]2CO)c1	-7.2	-25.4	2.6	·	·	·	·
C[C@H]1CCCCO[C@H](CN(C)C(=O)Cc2ccccc2)[C@@H](C)CN([C@@H](C)CO)C(=O)c2cc(NC(=O)C3CCCCC3)ccc2O1	0.0	-46.6	47.6	·	·	·	·
CN1CCN(C(=O)C[C@@H]2C[C@H]3c4cc(NC(=O)Nc5ccccc5)ccc4O[C@H]3[C@@H](CO)O2)CC1	4.6	-6.9	-21.6	·	·	·	·
OC[C@@H]1[C@H](c2ccc(C#Cc3ccccc3)cc2)[C@H]2CN(Cc3cncnc3)CCCCN12	2.3	-49.6	118.5*	98.3*	101.7*	37.3*	102.0*
O=C(Nc1ccccc1)N1CCCCN2[C@H](CO)[C@@H](c3ccc(-c4ccncc4)cc3)[C@@H]2C1	3.5	1.4	70.8	·	·	·	·
CC(C)NC(=O)N(C)C[C@@H]1Oc2ccc(NC(=O)Cc3ccccc3)cc2C(=O)N([C@@H](C)CO)C[C@@H]1C	-3.1	1.7	·	·	·	·	·
COc1ccc(NC(=O)Nc2ccc3c(c2)CC(=O)N([C@H](C)CO)C[C@H](C)[C@@H](CN(C)S(=O)(=O)c2cccs2)O3)cc1	-8.0	-6.1	-24.6	·	·	·	·
CC(C)NC(=O)N(C)C[C@@H]1Oc2cc(-c3ccccc3F)ccc2S(=O)(=O)N([C@@H](C)CO)C[C@@H]1C	-10.8	·	-4.7	·	·	·	·
O=C(C[C@H]1CC[C@@H](NC(=O)Nc2ccc3c(c2)OCO3)[C@H](CO)O1)NCc1ccccc1	3.0	14.3	-16.1	·	·	·	·
C[C@H](CO)N1C[C@H](C)[C@H](CN(C)Cc2ccncc2)OCCCC[C@H](C)Oc2ccc(NC(=O)Cc3ccccc3)cc2C1=O	-5.9	-1.5	103.2*	96.0*	82.3	7.5	7.5
C[C@H](CO)N1C[C@H](C)[C@H](CN(C)Cc2ccc(C(=O)O)cc2)Oc2ccc(NC(=O)Nc3ccc(F)cc3)cc2C1=O	3.7	-4.7	·	·	·	·	·
OC[C@@H]1[C@H](c2ccc(C#Cc3ccccc3F)cc2)[C@@H]2CN(CC3CCOCC3)CCCCN12	7.1	3.6	105.3*	114.0*	59.2	?	105.1*
C[C@@H]1CCCCO[C@@H](CN(C)Cc2ccc(C(F)(F)F)cc2)[C@@H](C)CN([C@H](C)CO)C(=O)c2cc(NC(=O)Nc3ccc4c(c3)OCO4)ccc2O1	·	36.4	100.2*	101.3*	20.9	-8.7	-9.6
C[C@@H]1CN([C@@H](C)CO)C(=O)c2cc(NS(=O)(=O)c3ccccc3)ccc2O[C@@H](C)CCCCO[C@H]1CN(C)Cc1ccccc1	0.8	-18.5	·	·	·	·	·
C/C=C/c1ccc2c(c1)O[C@H](CN(C)C(=O)c1ccccc1)[C@@H](C)CN([C@@H](C)CO)S2(=O)=O	-0.4	-46.5	·	·	·	·	·
C[C@@H]1CN([C@H](C)CO)C(=O)c2cc(NC(=O)Cc3ccccc3)ccc2O[C@@H](C)CCCCO[C@H]1CN(C)C(=O)Nc1ccccc1	·	-8.0	-0.4	·	·	·	·
COc1ccccc1C#Cc1ccc([C@@H]2[C@H]3CN(C(=O)C4CCC4)CCCCN3[C@H]2CO)cc1	1.0	-19.3	97.5*	102.1*	93.8	56.0*	105.2*
C[C@@H]1CCCCO[C@@H](CN(C)C(=O)NC2CCCCC2)[C@@H](C)CN([C@@H](C)CO)C(=O)c2cc(NC(=O)c3ccccc3)ccc2O1	7.5	-54.4	·	·	·	·	·
CCC(=O)NC[C@H]1[C@@H](c2ccc(C3=CCCC3)cc2)[C@H](CO)N1C(C)=O	15.3	-1.4	101.2*	34.7	74.7	9.4	25.6
COCC(=O)N1CC(=O)N2[C@H](CO)[C@@H](c3ccc(C#Cc4cccc(OC)c4)cc3)[C@@H]2C1	-11.1	-1.6	·	·	·	·	·
C[C@@H]1CN([C@@H](C)CO)C(=O)c2c(c3ccccc3n2C)-c2ccccc2CO[C@@H]1CN(C)S(=O)(=O)c1ccccc1F	-0.7	-70.9	94.1	·	·	·	·
COc1ccc(S(=O)(=O)Nc2ccc3c(c2)C(=O)N([C@H](C)CO)C[C@H](C)[C@H](CN(C)C(=O)Nc2ccc(C(F)(F)F)cc2)OCCCC[C@@H](C)O3)cc1	22.1	-41.5	108.3*	104.2*	58.1	21.0	?
